# Screening results from PubChem.
# In the library only some 4% were active in any assay of this set; here they are far more common.
# tim10-1 inh – growth inhibitors of tim10-1 mutant yeast, primary screen, luminescence, uHTS; AID 463190, 2010; inhibition, % at 20 µM; S. cerevisiae tim10-1 ts strain growth, BacTiter-Glo, 24 h; 330,000 compounds, 2.2% hits;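 active = inhibition of at least 40%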;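 also: mutant grown at 25 °C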
# TIM10 inh – growth inhibitors of isogenic TIM10 control yeast, primary screen, counter-screen for tim10-1 yeast inhibitor project, luminescence, uHTS; 330,000 compounds, 1.4% hits; S. cerevisiae TIM10 strain growth, BacTiter-Glo luminescence, 24 h; inhibition, % at 10 µM;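 active = inhibition of 40% or more at the single tested concentration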;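 also: wild-type TIM10 isogenic control strain grown at permissive 25 °C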
# tim23-1 inh – growth inhibitors of tim23-1 mutant yeast, primary screen, luminescence, uHTS. S. cerevisiae tim23-1 growth, BacTiter-Glo luminescence, 24 h. inhibition, % at 20 µM. 330,000 compounds, 1.3% hits. AID 463212, 2010;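 active = growth inhibition of the mutant yeast at or above 50%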;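 also: temperature-sensitive mutant grown at 25 °C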
# NLRP3 yeast inh – NALP3 inflammasome inhibitors in reconstituted yeast, primary screen, luminescence, uHTS | Yeast reconstituted NLRP3/ASC/caspase-1, beta-gal luminescence, 24 h | inhibition, % at 10 µM | 330,000 compounds, 0.39% hits;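 active = inhibition of 50% or more; inactive = inhibition below 50%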
# NALP1 inh – NALP1 inflammasome inhibitors in reconstituted yeast, colorimetric, S. cerevisiae, triplicate retest; S. cerevisiae NALP1/ASC/caspase-1 growth, X-gal OD620, 72 h; inhibition, % at 10 µM; 280,000 compounds, 0.61% hits; in the data active = inhibition mostly above about 24%, no sharp cut-off; inactive = mostly below about 32%
# tim10-1 confirm – growth inhibitors of tim10-1 mutant yeast, confirmation, single concentration, luminescence, S. cerevisiae; shares compounds with tim10-1 inh; S. cerevisiae tim10-1 ts strain growth, BacTiter-Glo, 24 h; inhibition, % at 20 µM; 7,400 compounds, 56% hits;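 active = inhibition of yeast growth at or above a set limit in either of two repeat tests at 20 µM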;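 also: tim10-1 mutant grown at permissive 25 °C to find synthetic lethal compounds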
# Hits are given with their value; n = inactive; x = no result given; ! = repeats disagree.
SMILES,tim10-1 inh,TIM10 inh,tim23-1 inh,NLRP3 yeast inh,NALP1 inh,tim10-1 confirm
COc1cc2ccccc2cc1C(=O)N(CCN(C)C)c1nc2c(C)cccc2s1,56,n,n,n,n,n
CCCN(Cc1ccccc1)C(=S)Nc1cccc(C(F)(F)F)c1,47,n,n,n,x,31
O=C(CCCOc1ccc(Cl)cc1Cl)n1nnc2ccccc21,54,n,n,n,n,39
Cc1ccc(F)c([C@H]2[C@@H]3C=CCC[C@@]3(C)C(=O)N2Cc2ccccc2)c1,45,n,n,n,n,42
N#Cc1ccc(C(=O)N(Cc2ccco2)c2c(N)n(Cc3ccccc3)c(=O)[nH]c2=O)cc1,n,n,n,n,x,x
CCc1ccc(CN2CCCC(C(=O)Nc3ccccc3-c3ccc(OC)cc3)C2)o1 (stereo not given),n,n,n,n,n,x
COc1cccc(C2C3=C(CC(C)(C)CC3=O)Nc3cc4c(cc32)OCO4)c1 (stereo not given),44,n,n,n,n,n
COc1ccc(C(C)=O)cc1COC(=O)c1cccnc1SC,n,n,n,n,n,x
CC(=O)N1c2ccc(S(=O)(=O)N3CCCCC3)cc2CC1C(=O)NCc1cccc(Cl)c1 (stereo not given),n,n,n,n,n,x
Cc1[nH]c(=O)[nH]c(=O)c1NS(=O)(=O)c1ccccc1,n,n,n,n,n,x
Cc1nc(N)sc1-c1csc(Nc2ccc(Cl)cn2)n1,56.7,n,n,n,n,38.1
Cc1noc(C)c1CSCC(=O)Nc1nc(-c2ccc(F)c(F)c2)cs1,40,n,n,n,x,n
O=C(NCCc1ccncc1)Nc1cccc(Cl)c1,n,n,n,n,n,x
CCOC(=O)c1cc(-c2ccc(OC)cc2)nn1-c1ccc(C(=O)O)cc1,n,n,n,n,n,x
O=C1CC(c2ccco2)CC(O)=C1C=Nc1cc(Cl)ccc1O (stereo not given),n,n,n,n,n,x
CCn1c(-c2cc(Br)cc(OC)c2O)nc2cc(S(=O)(=O)N(C)C)ccc21,43,n,n,n,n,n
Cc1c(C(C)CCCO)oc(=O)c2c1Oc1c(C)c(C(C)C[C@H](C)O)oc(=O)c1C2 (stereo not given in full),n,n,n,n,x,x
COc1cccc(CN2CCN(CC(=O)NCCc3ccccc3)CC2)c1,n,n,n,n,x,x
Fc1ccc(Cn2nnnc2C(c2ccc(Cl)cc2)N2CCSCC2)cc1 (stereo not given),42,n,n,n,n,n
C/C(CC(=O)Nc1ccc(C)c(Cl)c1)=N\NC(=O)c1ccco1,40.8,n,n,n,n,n
N/C(=N\OC(=O)C12CC3CC(CC(C3)C1)C2)c1ccncc1,45,n,n,n,n,n
CCOC(=O)C1=C(COC(=O)CCc2ccccc2)NC(=O)NC1C (stereo not given),n,n,n,n,x,x
CN(C)c1ccc(C2Nc3ccccc3C(=O)N2CCCN2CCOCC2)cc1 (stereo not given),n,n,n,n,n,x
CCOC(=O)C1CCCN(C2=NC(=O)/C(=C/c3ccc(OC)cc3)S2)C1 (stereo not given),47,n,n,n,n,31
NNc1nc2c(F)cc(F)cc2s1,41,n,n,n,n,n
SMILES,tim10-1 inh,TIM10 inh,tim23-1 inh,NLRP3 yeast inh,NALP1 inh,tim10-1 confirm
CCCCCCOc1ccc(N2C(=O)CC(N3CCN(CCN=CC4C(=O)CC(C)(C)CC4=O)CC3)C2=O)cc1 (stereo not given),43,n,n,n,n,41
CCN(CC)CCN(C(=O)c1ccc2c(c1)OCCO2)c1nc2ccc(C)cc2s1,44.0,n,n,n,n,n
CCn1c(=O)c(=O)[nH]c2c(=O)oc3ccc(S(=O)(=O)Nc4ccccc4)cc3c21,n,n,n,n,n,x
Cc1coc(C)c1C(=O)CC1(O)C(=O)N(CCc2ccccc2)c2ccccc21 (stereo not given),44,n,n,n,n,34
CCSc1n[nH]c2nc3c(c(=O)n12)C1(CCCC1)Cc1ccccc1-3,n,n,n,n,n,x
Oc1ccc(-c2nccc(-c3ccc(Cl)cc3)n2)cc1,42,n,n,n,n,43
C/C(=N\NC(=S)NCc1ccccc1)c1ccccc1F,46,n,n,n,n,34
CC1CCN(CCCCOc2ccc([N+](=O)[O-])cc2)CC1,n,n,n,n,n,x
CCCSc1oc(-c2ccco2)nc1S(=O)(=O)c1ccccc1,43,n,n,n,n,n
CCOc1cccc(/C=N/Nc2ccc(S(=O)(=O)N(CC)CC)cn2)c1O,40.9,n,n,n,n,n
CCCCn1nc2cc(C(=O)NCc3ccccc3)ccc2c1OCC,n,n,n,n,n,x
CCc1ccccc1-n1c(SCC(=O)NC)nnc1-c1ccco1,n,n,n,n,n,x
Cc1ccc(C)c(N(C(=O)c2snc(C(N)=O)c2N)C(C(=O)NCC2CCCO2)c2ccc(C)o2)c1 (stereo not given),n,n,n,n,n,x
CCOc1cccc2sc(N(CCN(C)C)C(=O)/C=C/c3cccs3)nc12,47.0,n,n,n,n,32.3
CC(=O)Nc1nc2ccccc2n1Cc1ccccc1Cl,46,n,n,n,n,n
CS(=O)(=O)c1ccccc1-c1nc(-c2ccc(C(F)(F)F)cc2)no1,40.1,n,n,n,n,n
CCOc1cccc2cc(C(N)=O)c(=N)oc12,n,n,n,n,n,x
O=C(Nc1ccc(S(=O)(=O)N2CCOCC2)cc1)C1CCN(S(=O)(=O)c2ccc(F)cc2)CC1,n,n,n,n,x,x
O=c1c2ccccc2sc2ccc(C#CC3(O)CCCCC3)cc12,41,n,n,n,x,35
CC(=O)[C@H]1[C@H](c2cccc(Cl)c2)C(C#N)(C#N)[C@@H]2c3ccccc3C=CN21,48,n,n,n,x,n
COc1ccc(N(C(=O)c2snc(C(N)=O)c2N)C(C(=O)NC2CCCC2)c2cc(OC)ccc2OC)cc1 (stereo not given),n,n,n,n,n,x
BrC(=C\c1ccccc1)/C=N/Nc1nc2ccccc2[nH]1,54.3,n,n,n,n,32.4
COc1ccccc1C(=O)Nc1nc2cc3c(cc2s1)OCCO3,43,n,n,n,n,n
COc1ccc(/C=C2\CCC/C(=C\C=N\N(C)C)C2=O)cc1,n,n,n,n,n,x
CC(C)(C)OC(=O)[C@H]1[C@H](c2ccc([N+](=O)[O-])cc2)C2(C(=O)c3ccccc3C2=O)C2c3ccccc3C=NN21 (stereo not given in full),n,n,n,n,n,x
SMILES,tim10-1 inh,TIM10 inh,tim23-1 inh,NLRP3 yeast inh,NALP1 inh,tim10-1 confirm
C/C(=N\Nc1cc(N2CCOCC2)nc(C)n1)c1ccc(F)cc1,n,n,n,n,n,x
O=C(CCSc1nc2ccccc2o1)Nc1ccccc1,n,n,n,n,n,x
O=C(N/N=C/c1ccncc1)NC12CC3CC(CC(C3)C1)C2,n,n,n,n,n,x
O=C(NCCN1CCOCC1)C1CCN(S(=O)(=O)N2CCCC2)CC1,n,n,n,n,n,x
N#CCCN1CCCc2cc(N=Nc3ccc(C(F)(F)F)cc3)ccc21,41.2,n,n,n,n,34.1
Cc1cccc(C(=O)NCC(=O)N2CCCCCCC2)c1,n,n,n,n,x,x
